From PubChem BioAssay

Legend:
[1] = target: Tumor necrosis factor receptor superfamily member 10B (Homo sapiens) (UniProt O14763); test: caspase-8 TRAIL sensitization, hit retest, confirmation, cell-based, NB7+caspase-8, with/without TRAIL, luminescence panel (AID 651596); details: NB7 neuroblastoma + caspase-8, TRAIL sensitization, luminescence viability, with TRAIL, mean of runs, at 10 µM, stronger effect = higher value
[2] = as above; details: NB7 neuroblastoma + caspase-8, without TRAIL, luminescence viability, without TRAIL, mean of runs, at 10 µM

Tumor necrosis factor receptor superfamily member 10B (Homo sapiens), sequence (O14763 whole entry, looked up): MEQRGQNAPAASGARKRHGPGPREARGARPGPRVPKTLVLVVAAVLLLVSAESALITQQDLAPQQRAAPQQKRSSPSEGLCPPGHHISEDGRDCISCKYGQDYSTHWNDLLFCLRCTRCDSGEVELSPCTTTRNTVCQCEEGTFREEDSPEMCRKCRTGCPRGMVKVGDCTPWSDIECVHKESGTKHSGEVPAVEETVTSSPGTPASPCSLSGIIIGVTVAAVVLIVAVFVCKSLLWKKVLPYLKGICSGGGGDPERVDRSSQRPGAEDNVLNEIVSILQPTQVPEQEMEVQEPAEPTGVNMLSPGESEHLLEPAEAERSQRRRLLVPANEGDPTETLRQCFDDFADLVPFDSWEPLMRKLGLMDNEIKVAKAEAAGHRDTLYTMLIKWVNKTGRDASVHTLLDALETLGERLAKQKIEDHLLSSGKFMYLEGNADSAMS

Row | SMILES | activity [1] [%] | activity [2] [%]
1 | Cc1ccc2nc(NC(=S)NC(=O)c3ccco3)sc2c1 | 77.9 | 62.9
2 | C/C(=N\NC(=O)c1cccc(O)c1)c1cccc(NC(=O)c2ccc(F)cc2)c1 | 74.5 | 77.4
3 | O=C(Nc1nc2c(s1)CCCC2)c1ccc(Br)o1 | 73.7 | 88.6
4 | CCCCCCc1cc2cc(C(=O)Nc3ccccc3)c(=O)oc2cc1O | 72.8 | 65.2
5 | CCOc1ccc(-c2ccc(SCC(=O)NCC3CCCO3)nn2)cc1 (stereo not drawn) | 41.8 | 32.7
6 | c1csc(-c2ccc(N3CCOCC3)nn2)c1 | 69.5 | 69.4
7 | Cc1ccc(-c2cc3nc4c(c(=O)n3[nH]2)CCCC4)cc1 | 55.2 | 54.7
8 | COc1cccc(-c2nnc(-c3ccc(C)o3)o2)c1 | 64.9 | 65.2
9 | CC(C)Cc1nc2oc3c(Cl)ncnc3c2c2c1CCC2 | 95.9 | 96.4
